Test results taken from PubChem BioAssay (NCATS).
Records with an inconclusive call do not appear. Activity calls are given as the source filed them. The call rests on the fitted dose curve; in most records, active means well fitted curve in the direction sought with a large enough effect; inconclusive means small, poorly fitted or top-dose-only effect, or another doubt; inactive means no such curve, though single readings can be large; an effect the other way counts as inactive or inconclusive.

Key:
[1] = qHTS to identify inhibitors of the type 1 interferon - major histocompatibility complex class I in skeletal muscle: primary screen against the NCATS Mechanism Interrogation Plate v5.0 (MIPE) Libary (AID 1347411); further: nearly all actives have a fitted effect of over 65% in size
Summary of the method: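 Immortalized human myoblasts (C25cl48) with HiBit knocked into endogenous HLA-B*08:01 were stimulated with 4 ng/ml IFN-beta and given compounds in 11-point 1:3 titration from 46 uM. After 24 h at 37 C, lytic HiBiT luminescence was read.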

[2] = target: Protein phosphatase 1D (Homo sapiens) (UniProt O15297); experiment: RapidFire Mass Spectrometry qHTS Assay for Modulators of WT P53-Induced Phosphatase 1 (WIP1) (AID 1347424);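 further: amount of dephosphorylated VEPPL-S-QETFS peptide product formed by WIP1; series mostly up to about 63 µM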
Sequence of Protein phosphatase 1D (Homo sapiens) (O15297 whole entry, looked up): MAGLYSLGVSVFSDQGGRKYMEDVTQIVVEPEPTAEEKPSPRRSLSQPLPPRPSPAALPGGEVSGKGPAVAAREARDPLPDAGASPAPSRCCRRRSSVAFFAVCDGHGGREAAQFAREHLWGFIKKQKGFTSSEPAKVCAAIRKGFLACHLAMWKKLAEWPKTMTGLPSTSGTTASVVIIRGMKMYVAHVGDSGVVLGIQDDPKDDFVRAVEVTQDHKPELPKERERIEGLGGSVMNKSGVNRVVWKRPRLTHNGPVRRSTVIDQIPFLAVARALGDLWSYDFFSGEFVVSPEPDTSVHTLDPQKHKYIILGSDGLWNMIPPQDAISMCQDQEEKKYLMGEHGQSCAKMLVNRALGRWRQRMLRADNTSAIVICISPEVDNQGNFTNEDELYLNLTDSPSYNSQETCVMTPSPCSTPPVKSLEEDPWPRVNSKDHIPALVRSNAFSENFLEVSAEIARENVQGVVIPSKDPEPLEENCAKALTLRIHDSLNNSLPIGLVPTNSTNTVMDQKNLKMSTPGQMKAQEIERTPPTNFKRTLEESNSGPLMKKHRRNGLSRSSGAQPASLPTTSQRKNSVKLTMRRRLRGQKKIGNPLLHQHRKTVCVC
Summary of the method: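 10 nM WIP1 + cpd, 1 h RT; + 2 uM VEPPL-pS-QETFS, 5 min RT; stop 0.5% formic acid; labelled product standard 1 uM; RapidFire MS. Buffer 50 mM Tris pH 7.5, 30 mM MgCl2, 1 mM TCEP.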

[3] = target: Protein phosphatase 1D (Homo sapiens) (UniProt O15297); experiment: Rhodamine-PBP qHTS Assay for Modulators of WT P53-Induced Phosphatase 1 (WIP1) (AID 1347425)
Summary of the method: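 Steps: enzyme with Rh-PBP sensor and compounds, room-temperature incubation of 1 hr, baseline read, addition of VEPPL-pS-QETFS (10 uM final), kinetic fluorescence reads at 525/598 nm. Activity equals final minus baseline signal.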

[4] = Validation qHTS assay for inhibitors of Activation Induced Cytidine Deaminase (AID): UDG Counterscreen signal (AID 1347427)
Summary of the method: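 Counterscreen read of UDG activity (2 U/mL, 4/3x) in the FRET deamination format with AID (1 uM, 4/3x), DJC20/DJC23 substrates (250 nM, 4x), 4 h at room temperature. NaOH stop, fluorescence at 560 ex/665 em.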

[5] = target: Single-stranded DNA cytosine deaminase (Homo sapiens) (UniProt Q9GZX7); experiment: Validation qHTS assay for inhibitors of Activation Induced Cytidine Deaminase (AID): AID signal (AID 1347429)
Sequence of Single-stranded DNA cytosine deaminase (Homo sapiens) (Q9GZX7 whole entry, looked up): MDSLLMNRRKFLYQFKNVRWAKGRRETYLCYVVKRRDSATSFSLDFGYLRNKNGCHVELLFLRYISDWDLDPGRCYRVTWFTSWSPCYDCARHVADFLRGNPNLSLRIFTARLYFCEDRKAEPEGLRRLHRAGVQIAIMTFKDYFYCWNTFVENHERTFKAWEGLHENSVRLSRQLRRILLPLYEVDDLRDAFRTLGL
Summary of the method: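 FRET deamination assay: 1 uM AID (4/3x stock) with UDG, compound up to 114 uM, then 250 nM DJC20/DJC23 substrate (4x stock) for 4 hr at room temperature. NaOH added, 30 min; fluorescence read 540/590 nm.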

[6] = Primary qHTS for inhibitors of La Crosse Virus (LACV) - induced cell death in SH-SY5Y cells (AID 1508616);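 further: top concentration of the series differs between compounds; higher means more rescue of cells from virus-induced death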
Summary of the method: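 SH-SY5Y cells (6000/well) plated 24 h, then given compounds by pin transfer and LACV at 0.01 MOI for 6 days at 37C. Viability measured by ATPLite luminescence, normalized to infected DMSO and uninfected DMSO.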

[7] = target: Calcium and integrin-binding protein 1 (Homo sapiens) (UniProt Q99828); experiment: Validation qHTS for Identification of Calcium Integrin Binding protein 1 (CIB1) Competitor (AID 1508618)
Sequence of Calcium and integrin-binding protein 1 (Homo sapiens) (Q99828 whole entry, looked up): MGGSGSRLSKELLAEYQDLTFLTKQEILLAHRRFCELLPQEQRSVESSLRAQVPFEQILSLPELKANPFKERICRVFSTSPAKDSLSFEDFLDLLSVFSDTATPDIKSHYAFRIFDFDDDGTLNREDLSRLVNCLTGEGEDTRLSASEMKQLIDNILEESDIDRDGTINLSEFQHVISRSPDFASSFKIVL
Summary of the method: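 In this qHTS validation, the LOPAC set (up to 114 uM) was tested for blocking CIB1 binding to a fluorescein-tagged alphaIIb peptide, with FP detection at 480/540 nm.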

[8] = target: Calcium and integrin-binding protein 1 (Homo sapiens) (UniProt Q99828); experiment: Primary qHTS for Identification of Calcium Integrin Binding Protein 1 (CIB1) Competitor (AID 1508620);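 further: GST tagged CIB1 binding a fluorescein labelled alphaIIb integrin peptide tracer; top concentration of the series differs between compounds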
Summary of the method: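 CIB1-GST (1 uM final) and compound incubated 15 min at room temperature before adding FITC-alphaIIb peptide tracer (100 nM final). Competition for binding read by fluorescence polarization (ex 480, em 540) after another 15 min at room temperature.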

Measured: Potency

Clc1ccc2nsnc2c1NC1=NCCN1
not listed: [7] | [8]
inactive: all other assays above

Cn1cnc2c1c(=O)[nH]c(=O)n2C
inactive: all assays above

Nc1c2c(nc3ccccc13)CCCC2
not listed: [8]
inactive: all other assays above

NC(=O)OCC(COC(N)=O)c1ccccc1
inactive: all assays above

CN(C)CCC=C1c2ccccc2C=Cc2ccccc21
not listed: [8]
inactive: all other assays above

Cc1cc(C(C)(C)C)cc(C)c1CC1=NCCN1
not listed: [8]
inactive: all other assays above

CC(C)C(=O)Nc1ccc([N+](=O)[O-])c(C(F)(F)F)c1
not listed: [8]
inactive: all other assays above

CC(C(=O)O)c1cccc(C(=O)c2ccccc2)c1 (configuration not stated)
not listed: [7] | [8]
inactive: all other assays above

NCCc1cnc[nH]1
not listed: [8]
inactive: all other assays above

CCN1CCCC1CNC(=O)c1cc(S(=O)(=O)CC)c(N)cc1OC (configuration not stated)
not listed: [8]
inactive: all other assays above

CCOC(=O)c1ncn2c1CN(C)C(=O)c1cc(F)ccc1-2
not listed: [8]
inactive: all other assays above

Cc1cnc(C(=O)NCCc2ccc(S(=O)(=O)NC(=O)NC3CCCCC3)cc2)cn1
not listed: [7] | [8]
inactive: all other assays above

NCCS(=O)(=O)O
inactive: all assays above

O=c1[nH]cc(F)c(=O)[nH]1
inactive: all assays above

CC(C)NCC(O)COc1ccc(CCOCC2CC2)cc1 (configuration not stated)
inactive: all assays above

COc1nc(C)nc(Cl)c1NC1=NCCN1
not listed: [8]
inactive: all other assays above

CN1CCN(C2=Nc3cc(Cl)ccc3Nc3ccccc32)CC1
not listed: [8]
inactive: all other assays above

CCOC(=O)C(C)(C)Oc1ccc(Cl)cc1
inactive: all assays above

CCC1(C)CC(=O)NC1=O (configuration not stated)
inactive: all assays above

CNCCCC12CCC(c3ccccc31)c1ccccc12
not listed: [8]
inactive: all other assays above

CC(C)(Oc1ccc(C2CC2(Cl)Cl)cc1)C(=O)O (configuration not stated)
inactive: all assays above

COc1ccc2[nH]cc(CCNC(C)=O)c2c1
inactive: all assays above

C[C@H]1c2cccc(O)c2C(O)=C2C(=O)[C@]3(O)C(O)=C(C(N)=O)C(=O)[C@@H](N(C)C)[C@@H]3[C@@H](O)[C@@H]21
not listed: [8]
inactive: all other assays above
